Test [1] is described as follows: NCI Yeast Anticancer Drug Screen. Data for the rad50 strain (AID 155).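 Note: 0% = growth of vehicle-only cultures of the same strain.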 To be noted: S. cerevisiae rad50 strain growth inhibition, stronger effect = higher value. The method in brief:
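Growth of the mutant yeast was measured after compound exposure and referenced to vehicle-treated cultures.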

The nature of test [2]: NCI Yeast Anticancer Drug Screen. Data for the mec2-1 strain (AID 157). Conditions: S. cerevisiae mec2-1 strain, stronger effect = higher value. The gist of the method:
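Each compound was tested on mec2-1 yeast, a strain altered in DNA damage repair or cell cycle control. Growth inhibition is reported relative to vehicle.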

The nature of test [3]: NCI Yeast Anticancer Drug Screen. Data for the sgs1 mgt1 strain (AID 161).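 Note: 0% = growth of cultures given vehicle only.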 To be noted: S. cerevisiae sgs1 mgt1 strain, stronger effect = higher value. The gist of the method: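 Mutant yeast exposed to compound; growth scored against vehicle-only wells.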
Test [4] is described as follows: NCI Yeast Anticancer Drug Screen. Data for the cln2 rad14 strain (AID 165).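 Note: 0% = growth equal to vehicle treated cultures.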 To be noted: S. cerevisiae cln2 rad14 strain, stronger effect = higher value. The gist of the method:
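Test compounds were added to cln2 rad14 yeast cultures; inhibition of growth was then determined by comparison with vehicle treatment.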

The nature of test [5]: NCI Yeast Anticancer Drug Screen. Data for the bub3 strain (AID 167). To be noted: S. cerevisiae bub3 mutant strain, stronger effect = higher value. The gist of the method:
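Whole-cell yeast assay. The mutant strain was incubated with compounds, and growth inhibition was determined by comparison with vehicle-treated cells.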

Test [6] is described as follows: NCI Yeast Anticancer Drug Screen. Data for the mlh1 rad18 strain (AID 175). To be noted: S. cerevisiae mlh1 rad18 strain growth inhibition, stronger effect = higher value. The method in brief: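 Inhibition values reflect reduced growth of mutant yeast versus vehicle-treated controls following compound exposure; the mutations affect DNA damage repair.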
Where [7] appears, read: at 5.0 µM (retest, dose inferred, filed as 0.5).
Setting [8] is: at 50.0 µM (retest, dose inferred, filed as 5.0).

Compounds without any hit were thinned out: in the full panel of roughly 79,000, 15% have a hit. A number with no mark means an inactive call. Active and inactive are the calls of the source. Cut-off read from the data, not from the text of the source: active = growth inhibition above about 70%; inactive = the rest.

With `COc1cc([C@H]2c3c(cc(OC)c(OC)c3OC)CC3COC(=O)[C@@H]32)cc2c1OCO2` (some centres not stated), the growth inhibition in test [1] (setting [7]) was 4%; in test [1] (setting [8]) it was 37%; in test [1] (at 50.0 µM), 95.5% (active); in test [2] (setting [7]), 2%; in test [2] (setting [8]), 25%; in test [2] (at 50.0 µM) it was 98.8% (active). For the same molecule, the growth inhibition in test [3] (setting [7]) is 9%; in test [3] (setting [8]), 38%; in test [3] (at 50.0 µM), 52.2%; in test [4] (setting [7]), 1%; in test [4] (setting [8]) it was 4%; in test [4] (at 50.0 µM), 98.5% (active). The growth inhibition in test [5] (setting [7]) is -2%; in test [5] (setting [8]), 53%; in test [5] (at 50.0 µM) it was 99.3% (active); in test [6] (setting [7]), -2%; in test [6] (setting [8]), 9%; in test [6] (at 50.0 µM) it was 97.5% (active).

With `CCNc1ncnc2c1ncn2Cc1ccco1`, the growth inhibition was -4% in test [1] (setting [7]); 0% in test [1] (setting [8]); -1.1% in test [1] (at 50.0 µM); -3% in test [2] (setting [7]); 0% in test [2] (setting [8]); 1.4% in test [2] (at 50.0 µM). For the same molecule, the growth inhibition in test [3] (setting [7]) was -7%; in test [3] (setting [8]), -3%; in test [3] (at 50.0 µM) it was 4.8%; in test [4] (setting [7]), 1%; in test [4] (setting [8]), -6%; in test [4] (at 50.0 µM) it was 71.3% (active). The growth inhibition in test [5] (setting [7]) is -2%; in test [5] (setting [8]), 1%; in test [5] (at 50.0 µM), -4.05%; in test [6] (setting [7]), 1%; in test [6] (setting [8]), 1%; in test [6] (at 50.0 µM), -2%.

As for `O=C(O)C(=O)Cc1ccccc1[N+](=O)[O-]`, the growth inhibition was -3% in test [1] (setting [7]); 36% in test [1] (setting [8]); 75.4% (active) in test [1] (at 50.0 µM); 1% in test [2] (setting [7]); 1% in test [2] (setting [8]); 4.9% in test [2] (at 50.0 µM). The growth inhibition in test [3] (setting [7]) is -3%; in test [3] (setting [8]) it was 28%; in test [3] (at 50.0 µM), 68.3%; in test [4] (setting [7]) it was 1%; in test [4] (setting [8]), 3%; in test [4] (at 50.0 µM), -18.6%. Also, the growth inhibition in test [5] (setting [7]) was -10%; in test [5] (setting [8]) it was 10%; in test [5] (at 50.0 µM) it was 20.5%; in test [6] (setting [7]), -2%; in test [6] (setting [8]) it was 24%; in test [6] (at 50.0 µM) it was 68.2%.

As for `CC(C)(C)NCc1cc(Nc2ccnc3cc(Cl)ccc23)cc(-c2ccc(Cl)cc2)c1O`, the growth inhibition was -6% in test [1] (setting [7]); 19% in test [1] (setting [8]); 14.7% in test [1] (at 50.0 µM); -4% in test [2] (setting [7]); 17% in test [2] (setting [8]); -16.1% in test [2] (at 50.0 µM). Also, the growth inhibition in test [3] (setting [7]) is -5%; in test [3] (setting [8]), -15%; in test [3] (at 50.0 µM), -9.6%; in test [4] (setting [7]) it was -2%; in test [4] (setting [8]), 18%; in test [4] (at 50.0 µM), 68.5%. Further, the growth inhibition in test [5] (setting [7]) was 7%; in test [5] (setting [8]) it was -8%; in test [5] (at 50.0 µM), 2.1%; in test [6] (setting [7]), -1%; in test [6] (setting [8]) it was 22%; in test [6] (at 50.0 µM), 20.5%.

Turning to `CCCCNCc1c(O)ccc2ccccc12`, the growth inhibition is 14% in test [1] (setting [7]); 99% (active) in test [1] (setting [8]); 99.1% (active) in test [1] (at 50.0 µM); 3% in test [2] (setting [7]); 99% (active) in test [2] (setting [8]); 99.2% (active) in test [2] (at 50.0 µM). The growth inhibition in test [3] (setting [7]) was 17%; in test [3] (setting [8]) it was 99% (active); in test [3] (at 50.0 µM), 99.1% (active); in test [4] (setting [7]), 10%; in test [4] (setting [8]), 98% (active); in test [4] (at 50.0 µM) it was 95.8% (active). For the same molecule, the growth inhibition in test [5] (setting [7]) is 21%; in test [5] (setting [8]), 99% (active); in test [5] (at 50.0 µM) it was 99% (active); in test [6] (setting [7]), 36%; in test [6] (setting [8]), 99% (active); in test [6] (at 50.0 µM), 99.2% (active).

With `CN(C)C(=O)c1cc(Cl)cc(-c2ccccc2)c1O`, the growth inhibition in test [1] (setting [7]) is 1%; in test [1] (setting [8]), 67%; in test [1] (at 50.0 µM) it was 40.5%; in test [2] (setting [7]), 1%; in test [2] (setting [8]) it was 74% (active); in test [2] (at 50.0 µM) it was 32.1%. Also, the growth inhibition is -1% in test [3] (setting [7]); 68% in test [3] (setting [8]); 46.1% in test [3] (at 50.0 µM); -5% in test [4] (setting [7]); 38% in test [4] (setting [8]); -6.75% in test [4] (at 50.0 µM). Further, the growth inhibition in test [5] (setting [7]) is 1%; in test [5] (setting [8]), 86% (active); in test [5] (at 50.0 µM), 60.2%; in test [6] (setting [7]) it was 1%; in test [6] (setting [8]), 93% (active); in test [6] (at 50.0 µM), 78.8% (active).

In the case of `CCCCCCCCCc1cc(=O)[nH]c(=S)[nH]1`, the growth inhibition is 17% in test [1] (setting [7]); 74% (active) in test [1] (setting [8]); 85.1% (active) in test [1] (at 50.0 µM); 6% in test [2] (setting [7]); 72% (active) in test [2] (setting [8]); 77.7% (active) in test [2] (at 50.0 µM). The growth inhibition in test [3] (setting [7]) was 25%; in test [3] (setting [8]) it was 65%; in test [3] (at 50.0 µM), 79.3% (active); in test [4] (setting [7]) it was -13%; in test [4] (setting [8]), 58%; in test [4] (at 50.0 µM), 50.5%. Moreover, the growth inhibition in test [5] (setting [7]) was 8%; in test [5] (setting [8]) it was 77% (active); in test [5] (at 50.0 µM), 85.9% (active); in test [6] (setting [7]) it was 20%; in test [6] (setting [8]) it was 84% (active); in test [6] (at 50.0 µM), 86.8% (active).

In the case of `CC(=O)N1c2ccccc2Sc2ccc3ccc(C(=O)CCl)cc3c21`, the growth inhibition in test [1] (setting [7]) was 81% (active); in test [1] (setting [8]), 97% (active); in test [1] (at 50.0 µM), 87.2% (active); in test [2] (setting [7]) it was 83% (active); in test [2] (setting [8]), 98% (active); in test [2] (at 50.0 µM), 90.5% (active). The growth inhibition was 92% (active) in test [3] (setting [7]); 98% (active) in test [3] (setting [8]); 89.9% (active) in test [3] (at 50.0 µM); 70% (active) in test [4] (setting [7]); 97% (active) in test [4] (setting [8]); 88.3% (active) in test [4] (at 50.0 µM). Moreover, the growth inhibition in test [5] (setting [7]) is 93% (active); in test [5] (setting [8]) it was 97% (active); in test [5] (at 50.0 µM), 89.2% (active); in test [6] (setting [7]), 65%; in test [6] (setting [8]) it was 97% (active); in test [6] (at 50.0 µM) it was 87.8% (active).

Take `O=C(O)CCCCCCCCCCOc1ccc(Cl)cc1Cl`: the growth inhibition in test [1] (setting [7]) is -3%; in test [1] (setting [8]) it was -8%; in test [1] (at 50.0 µM), 98% (active); in test [2] (setting [7]), -2%; in test [2] (setting [8]), -2%; in test [2] (at 50.0 µM), 99.1% (active). Besides, the growth inhibition in test [3] (setting [7]) is 0%; in test [3] (setting [8]), -3%; in test [3] (at 50.0 µM) it was 94.3% (active); in test [4] (setting [7]), 1%; in test [4] (setting [8]), -8%; in test [4] (at 50.0 µM) it was 5.5%. The growth inhibition was -1% in test [5] (setting [7]); 2% in test [5] (setting [8]); 99.3% (active) in test [5] (at 50.0 µM); 0% in test [6] (setting [7]); -1% in test [6] (setting [8]); 98.2% (active) in test [6] (at 50.0 µM).

The record behind these values is PubChem BioAssay (NCI).
